# Measurements as given in PubChem BioAssay (NCI).
# This is part of a sample that, as a whole, favours compounds with a hit. Of some 79,000 tested, about 15% had one in any assay. Values without a mark were called inactive. Activity calls are given as the source filed them. No stated cut-off is given here; in the data, active means growth inhibition above about 70%; inactive means the rest.
# What was measured:
# [1] = NCI Yeast Anticancer Drug Screen. Data for the rad50 strain (AID 155);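 further: 0% = growth of vehicle-only cultures of the same strain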; settings: S. cerevisiae rad50 strain growth inhibition; at 50.0 µM; active compounds read high
# Outline: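 Relative growth inhibition (compound vs vehicle) was measured in yeast with a defined repair-gene alteration.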
# [2] = NCI Yeast Anticancer Drug Screen. Data for the mec2-1 strain (AID 157); settings: S. cerevisiae mec2-1 strain, at 50.0 µM, active compounds read high
# Outline: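 Vehicle-treated cultures served as reference for growth inhibition of compound-exposed mec2-1 yeast.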
# [3] = NCI Yeast Anticancer Drug Screen. Data for the sgs1 mgt1 strain (AID 161);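 further: 0% = growth of cultures given vehicle only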; settings: S. cerevisiae sgs1 mgt1 strain, at 50.0 µM, active compounds read high
# Outline: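 Genetically altered yeast, compound exposure, growth inhibition relative to vehicle.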
# [4] = NCI Yeast Anticancer Drug Screen. Data for the cln2 rad14 strain (AID 165);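 further: 0% = growth equal to vehicle treated cultures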; settings: S. cerevisiae cln2 rad14 strain, at 50.0 µM, active compounds read high
# Outline: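 Each compound was tested on cln2 rad14 yeast. Inhibition of growth was calculated against vehicle-exposed controls.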
# [5] = NCI Yeast Anticancer Drug Screen. Data for the bub3 strain (AID 167); settings: S. cerevisiae bub3 mutant strain, at 50.0 µM, active compounds read high
# Outline: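 Screening used yeast with an engineered genetic alteration affecting cell cycle control. Compound-exposed cultures were compared with vehicle cultures, and reduced growth was taken as inhibition.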
# [6] = NCI Yeast Anticancer Drug Screen. Data for the mlh1 rad18 strain (AID 175); settings: S. cerevisiae mlh1 rad18 strain growth inhibition; at 50.0 µM; active compounds read high
# Outline: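 Vehicle-treated cultures served as the reference for growth inhibition in a yeast strain carrying DNA damage repair alterations exposed to each compound.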
Compound,growth inhibition [1],growth inhibition [2],growth inhibition [3],growth inhibition [4],growth inhibition [5],growth inhibition [6]
OC[C@@H]1C2CCC([C@@H]1CO)C2(Cc1ccccc1)Cc1ccccc1,5.9%,26.9%,9.45%,-73%,4.95%,-11.2%
CN(C)P(=O)(Nc1ccc(Cl)cc1)Nc1ccc(Cl)cc1,11.7%,-1.9%,2.1%,3.9%,12.7%,7.5%
O=[N+]([O-])c1ccc(-c2csc(N=Nc3c(O)[nH]c4ccccc34)n2)cc1,-31.2%,-20.2%,-22.4%,-16.7%,-31.4%,-46.4%
CCOC(=O)C1Cc2c(n(C3CCCCC3)c(=O)n(C)c2=O)OC1c1ccccc1 (stereo unspecified),14.4%,-5.15%,-7%,16.1%,2.55%,-8.05%
C(=N[C@H]1CCCC[C@H]1N=Cc1ccc[nH]1)c1ccc[nH]1,14.8%,-3.6%,8.75%,3.45%,13.9%,20.7%
CSc1nnc(CCC(=O)Nc2ccc(Cl)cc2Cl)o1,0.75%,12.5%,10.9%,10.3%,14.4%,-10.2%
Cc1cccc(C(=O)OCc2ccccc2CN2CCCCC2)c1,-5.15%,-9.75%,-12.9%,-21.6%,2.85%,-3.6%
COc1ccc(OC)c2c(Cl)cc(NCCCN3CCN(CCCNc4cc(Cl)c5c(OC)ccc(OC)c5n4)CC3)nc12,13.5%,16.4%,21.8%,-24.1%,4.65%,25.1%
O=C(O)c1ccc(OCC(=O)c2ccccc2)cc1,6.35%,16.9%,-5.6%,-6.65%,36.1%,8.25%
O=C(NC(=S)Nc1ccc(Cl)cc1C(=O)c1ccccc1)c1ccc(Cl)cc1Cl,-32%,6.9%,-8.45%,74.4% (active),-3.05%,-1.15%
N/C(=N\C(=O)OCCOC(=O)/N=C(/N)c1ccccc1)c1ccccc1,-3.5%,-8.5%,-6.05%,-20.5%,-3.1%,-27.1%
Nc1c(C(=O)Nc2cccc3c2C(=O)c2ccccc2C3=O)ccc2c1C(=O)c1ccccc1C2=O,35.1%,10.1%,43.3%,26.7%,2.75%,24%
O=[N+]([O-])c1ccc(S(=O)(=O)/N=C/c2ccccc2)cc1,2.2%,9.25%,8.75%,14.7%,14.4%,12.3%
NC1(c2ccccc2)CON=C(c2ccccc2)C1 (stereo unspecified),17.2%,5.85%,-5.8%,-15.8%,1.4%,16.9%
COc1cc(O)c2c(c1)C(=O)C1=C(C2=O)C(O)C[C@@](C)(O)C1 (stereo partly specified),89.2% (active),90.2% (active),92% (active),75.5% (active),91.2% (active),90% (active)
CCOC(NC(=O)CC)(C(F)(F)F)C(F)(F)F,4.3%,-24.6%,-49.9%,-3.4%,1.85%,-36.9%
N[C@@H](CCC(=O)NC(Cc1ccccc1)C(=O)NCP(=O)(O)O)C(=O)O (stereo partly specified),-60.9%,-17.9%,-45.9%,-1.75%,-10.5%,-55.4%
COC(=O)CC(c1ccccc1)N1CCOCC1 (stereo unspecified),-12.3%,19.4%,-10.2%,-20.4%,7.35%,12.8%
CN1CCC(=O)C(c2ccccc2)(c2ccccc2)CC1,-8%,-8.6%,3.45%,-24.9%,28.4%,-26.7%
COc1ccc2c3c(ccc2c1)C1CC(=O)CC1CC3 (stereo unspecified),30.6%,-11.2%,54.8%,12.2%,61%,14.7%
C=CCOC(C)OCC=C,17.9%,7.9%,-1.35%,-23.5%,13.3%,-0.15%

Compound,growth inhibition [1],growth inhibition [2],growth inhibition [3],growth inhibition [4],growth inhibition [5],growth inhibition [6]
O=C(O)c1ccccc1NC(=O)C1CCCCC1,10.1%,6.8%,16.3%,0.85%,-6.55%,14.5%
O=C1C(=O)N(C2CCCCC2)C(=S)N1C1CCCCC1,-31.9%,-30.1%,-62.1%,-2.5%,-5.2%,12.3%
CCCS(=O)(=O)CCC(=O)c1ccccc1,-4%,-7.9%,-9%,-13.8%,0.85%,2.7%
CCN(CC)c1ccc(S(=O)(=O)NC(=O)OC)cc1,3.55%,-2%,-0.65%,3.45%,-1.25%,-5.5%
COc1cc2c(cc1OC)C(=O)C(C1=C(SC(=N)N)C(=O)c3cc(OC)c(OC)cc31)C2 (stereo unspecified),-7.4%,-21.9%,-7.75%,-0.65%,2.85%,-2%
O=C1CCC2=C(N1)C(=O)C=CC2=O,1.8%,13.2%,-13.2%,-32%,-8.35%,10.9%
CCC(=O)Oc1ccc(C(OC(=O)CC)OC(=O)CC)cc1OC,-9.1%,-9.1%,11.8%,-20.2%,9.45%,8.05%
O=C(/C=C\c1ccc(Cl)cc1)c1ccccc1,-23.1%,-34.5%,15.3%,-6.4%,12.7%,2.05%
N#Cc1nc(NC(=O)c2ccccc2)sc1N,-5.7%,-29.9%,-27.6%,11.2%,4.2%,-10.2%
OC1(c2ccccc2)CCCN(Cc2ccccc2)C1 (stereo unspecified),3.75%,7%,6.6%,-17.4%,14.6%,15.8%
CCCN/C=C1\CC(=O)N(C)C1=O,5.15%,8.45%,2.5%,-33.7%,6.4%,11.2%
CCCC(=O)Oc1c(Cl)cc(Cl)cc1-c1ccccc1,12.8%,12.9%,37.9%,8.1%,28.6%,1.45%
O=COCCc1ccccc1,-17.9%,-6.2%,8.35%,5.4%,-8.15%,3.7%
COc1ccc2nccc(N)c2c1,31.9%,-7.95%,15.1%,11.5%,-8.05%,20.9%
CCCCCCCCCCCCCCCCCC(=O)N/N=C/c1ccc(O)cc1,-22.3%,-12.4%,-16.2%,-61.2%,-6.2%,1.85%
c1ccc2cc(C3OCC4(CCC4)CO3)ccc2c1,11.6%,-1.35%,3.1%,-26.8%,24.8%,-6.9%
O=c1[nH]nc(SCc2ccccc2)c2nncn12,2.45%,3.1%,6.35%,23.4%,6.55%,20.1%
CCCCCCCCCCCC[N+]12CC[N+](C)(CC1)CC2,16.2%,-24.4%,-10.7%,-49%,-27.6%,-15.6%
CCCCCCCCN(CCCCCCCC)CC(O)c1ccc2c(c1)Sc1ccccc1O2 (stereo unspecified),96.7% (active),98.2% (active),97.5% (active),97.1% (active),97.1% (active),98% (active)
COc1ccc(-c2nnc(N)o2)cc1OC,-34%,-10.3%,-16.1%,6.35%,-13.9%,-24.9%
